Assay results: PubChem BioAssay (EPA / NIEHS)
Inconclusive results are not listed. Activity calls are given as the source filed them. How the source made its calls, unless noted: active means hit-call score of the fitted dose curve at least 0.9, where 1 is the maximum; inconclusive means response in the unintended direction; inactive means score below 0.9.

Assays:
[1] = TOX21_p53_BLA_p2_viability: Viability Assessment in the Tox21 HCT-116 p53 Agonism Beta-lactamase Assay, Phase 2 (AID 2283591);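 further: compound exposure lasted 16 h at 37 °C; actives lower the ATP signal meaning cytotoxicity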
Method in brief: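 HCT116 p53-bla cells, 4000/well, dosed after 5 h plating (217-fold dilution of DMSO stocks) and incubated 16 h at 37C. Viability taken as cellular ATP by CellTiter-Glo luminescence after 30 min RT; signal loss marks cytotoxicity.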

[2] = TOX21_p53_BLA_p3_viability: Viability Assessment in the Tox21 HCT-116 p53 Agonism Beta-lactamase Assay, Phase 3 (AID 2283593);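 further: cells exposed to compound for 16 h before reading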
Method in brief: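 HCT116 cells, 4000/well, dosed 5 h after plating by pin transfer (217-fold dilution from DMSO stock) and incubated 16 h at 37C, 5% CO2. Viability read as ATP luminescence with CellTiter-Glo after 30 min at room temperature.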

[3] = TOX21_p53_BLA_p4_viability: Viability Assessment in the Tox21 HCT-116 p53 Agonism Beta-lactamase Assay, Phase 4 (AID 2283597);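 further: hits lower the luminescence signal meaning cytotoxicity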
Method in brief: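 In this multiplexed secondary endpoint, HCT116 cells (4000 per well, compound at 5 h, 16 h treatment) received CellTiter-Glo after the beta-lactamase read. Luminescence after 30 min RT reflects ATP, and falling signal marks cytotoxicity.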

[4] = biological target: Cellular tumor antigen p53 (Homo sapiens) (UniProt P04637); assay: TOX21_p53_BLA_p5_ratio: Tox21 HCT-116 p53 Agonism Beta-lactamase Assay, Ratio, Phase 5 (AID 2283599)
Chain of Cellular tumor antigen p53 (Homo sapiens) (P04637 whole entry, looked up): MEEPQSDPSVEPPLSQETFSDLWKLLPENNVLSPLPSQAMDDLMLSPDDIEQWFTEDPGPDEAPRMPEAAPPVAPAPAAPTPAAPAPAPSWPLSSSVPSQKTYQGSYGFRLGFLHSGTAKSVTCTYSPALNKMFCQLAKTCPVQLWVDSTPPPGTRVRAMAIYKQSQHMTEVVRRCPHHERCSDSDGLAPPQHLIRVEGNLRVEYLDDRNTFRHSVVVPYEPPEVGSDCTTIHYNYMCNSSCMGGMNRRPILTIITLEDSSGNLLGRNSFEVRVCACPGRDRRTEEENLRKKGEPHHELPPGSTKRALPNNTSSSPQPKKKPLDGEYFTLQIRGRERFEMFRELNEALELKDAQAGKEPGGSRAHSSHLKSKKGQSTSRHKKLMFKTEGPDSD
Method in brief: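 HCT-116 p53-bla cells (4000/well) plated 5 h, dosed with compound (217-fold DMSO dilution) for 16 h at 37 C; CCF4-AM substrate 2 h at room temperature. Activity is the 460/530 nm emission ratio (405 nm excitation), fitted in gain-of-signal direction versus DMSO.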

[5] = TOX21_p53_BLA_p5_viability: Viability Assessment in the Tox21 HCT-116 p53 Agonism Beta-lactamase Assay, Phase 5 (AID 2283600)
Method in brief: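 Here cell health was gauged by ATP levels in wells holding 4000 cells, each treated 16 h with DMSO-delivered compounds at 217-fold dilution; reduced luminescence marked toxicity.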

[6] = biological target: Cellular tumor antigen p53 (Homo sapiens) (UniProt P04637); assay: TOX21_p53_BLA_p3_ratio: Tox21 HCT-116 p53 Agonism Beta-lactamase Assay, Ratio, Phase 3 (AID 2283596)
Method in brief: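 Cells were seeded at 4000/well, rested 5 h at 37C, then dosed with DMSO compound solutions (217-fold dilution) for 16 h. CCF4-AM substrate was loaded for 2 h at room temperature, and the 460/530 nm emission ratio was fitted for gain of signal versus DMSO.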

[7] = biological target: Cellular tumor antigen p53 (Homo sapiens) (UniProt P04637); assay: TOX21_p53_BLA_p4_ratio: Tox21 HCT-116 p53 Agonism Beta-lactamase Assay, Ratio, Phase 4 (AID 2283601)
Method in brief: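 HCT-116 p53 beta-lactamase reporter cells (4000/well) preincubated 5 h, then compound (217-fold dilution of DMSO stock) for 16 h at 37C. CCF4-AM substrate added 2 h at room temperature; 460/530 nm emission ratio fitted upward versus DMSO.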

[8] = CCTE_Harrill_HTTr_Viability_MCF7: CCTE's 6-hour Cell Viability Assessment for the High-Throughput Transcriptomics (HTTr) Platform, in MCF-7 cells cultured in DMEM + 10% fetal bovine serum, Harrill Lab (AID 2284010; active means hit-call score of the fitted dose curve at least 0.9, where 1 is the maximum; inactive means score below 0.9)
Method in brief: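 Eight-point concentration series, six-hour exposure. Propidium iodide exclusion imaged to assess membrane integrity as a cytotoxicity readout; bidirectional fitting was done with DMSO as negative control and activity baseline.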

[9] = CCTE_Harrill_HTTr_Apoptosis_MCF7: CCTE's 6-hour Apoptosis Assessment for the High-Throughput Transcriptomics (HTTr) Platform, in MCF-7 cells cultured in DMEM + 10% fetal bovine serum, Harrill Lab (AID 2284011; active means hit-call score of the fitted dose curve at least 0.9, where 1 is the maximum; inactive means score below 0.9)
Method in brief: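 Apoptosis in MCF-7 cells grown in DMEM with 10% fetal bovine serum was scored after a six hour exposure by high content imaging of caspase-3/7 activation (CellEvent Caspase 3/7 Green), with DMSO serving as negative control and baseline.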

[10] = CCTE_Harrill_HTTr_CellCount_MCF7: CCTE's Cell Proliferation Assessment for the High-Throughput Transcriptomics (HTTr) Platform, Harrill Lab (AID 2284012);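 further: count of Hoechst-stained nuclei per well by high-content imaging in MCF-7 cells; cells exposed to compound for six hours; intended direction is loss of nuclei count meaning fewer cells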
Method in brief: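 For this full-screen endpoint, MCF-7 cultures received eight compound dilutions for six hours. Well nuclei counts from Hoechst imaging were analyzed relative to DMSO.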

[11] = biological target: PGR (gene 5241) (UniProt P06401); assay: TOX21_PR_BLA_Followup_Antagonist_ratio: Tox21 HEK293 Progesterone Receptor (PR) Antagonism Beta-lactamase Follow-Up Assay, Ratio (AID 2283934);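 further: PR-UAS-bla HEK293T cells stimulated with 1 nM R5020 agonist for 16 hr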
Chain of PGR (gene 5241) (P06401 whole entry, looked up): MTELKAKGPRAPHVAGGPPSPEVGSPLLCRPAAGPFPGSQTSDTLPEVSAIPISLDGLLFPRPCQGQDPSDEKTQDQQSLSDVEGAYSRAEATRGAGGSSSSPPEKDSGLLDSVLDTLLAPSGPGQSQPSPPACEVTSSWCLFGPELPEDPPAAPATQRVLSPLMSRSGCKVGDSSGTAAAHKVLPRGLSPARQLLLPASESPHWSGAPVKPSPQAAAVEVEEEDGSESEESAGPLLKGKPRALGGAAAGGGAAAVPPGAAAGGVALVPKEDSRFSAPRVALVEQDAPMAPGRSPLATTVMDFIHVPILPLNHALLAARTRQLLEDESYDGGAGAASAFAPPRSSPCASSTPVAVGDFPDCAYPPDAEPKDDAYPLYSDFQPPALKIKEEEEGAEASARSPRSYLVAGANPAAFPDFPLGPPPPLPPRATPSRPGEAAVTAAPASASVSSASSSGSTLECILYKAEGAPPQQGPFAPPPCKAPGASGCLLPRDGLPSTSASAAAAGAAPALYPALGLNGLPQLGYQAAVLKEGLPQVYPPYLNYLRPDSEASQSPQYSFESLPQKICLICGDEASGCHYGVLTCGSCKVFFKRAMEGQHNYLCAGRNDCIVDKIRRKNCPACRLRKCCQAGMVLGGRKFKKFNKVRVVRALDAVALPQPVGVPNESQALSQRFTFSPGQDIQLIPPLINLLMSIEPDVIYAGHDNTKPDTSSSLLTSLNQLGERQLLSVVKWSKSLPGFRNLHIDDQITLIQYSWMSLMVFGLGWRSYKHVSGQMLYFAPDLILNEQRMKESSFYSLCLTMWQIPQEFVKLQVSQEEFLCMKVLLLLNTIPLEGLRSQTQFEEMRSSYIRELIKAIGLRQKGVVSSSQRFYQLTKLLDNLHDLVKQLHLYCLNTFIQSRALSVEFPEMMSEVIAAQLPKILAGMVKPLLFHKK
Method in brief: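 Measured in PR-UAS-bla HEK293T cells co-treated with compound and 1 nM promegestone for 16 hr; beta-lactamase ratio read after 2 h FRET substrate loading, with parallel CellTiter-Glo cytotoxicity.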

[12] = TOX21_PR_BLA_Followup_Agonist_viability: Viability Assessment in the Tox21 HEK293 Progesterone Receptor (PR) Agonism Beta-lactamase Follow-Up Assay (AID 2283935);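 further: signal loss means lower viability so actives are cytotoxic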
Method in brief: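 Viability is read as CellTiter-Glo luminescence, where loss of signal indicates cytotoxicity. The cells are PR-UAS-bla HEK293T given compounds for 16 hr at 37C and 5% CO2, in the same wells used for the bla readout.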

[13] = TOX21_PR_BLA_Followup_Antagonist_viability: Viability Assessment in the Tox21 HEK293 Progesterone Receptor (PR) Antagonism Beta-lactamase Follow-Up Assay (AID 2283936);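 further: cells exposed to compound with R5020 agonist for 16 h; hits lower the luminescence signal meaning cytotoxicity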
Method in brief: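 PR-UAS-bla HEK293T cells in medium with 2% charcoal-stripped FBS were treated with compounds plus R5020 for 16 hr at 37C. After the beta-lactamase read, CellTiter-Glo was added to the same wells and luminescence read after 30 min at room temperature.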

[14] = biological target: PGR (gene 5241) (UniProt P06401); assay: TOX21_PR_LUC_Followup_Antagonist: Tox21 HEK293 Progesterone Receptor (PR) Antagonism Luciferase Follow-Up Assay (AID 2283938);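 further: curve fitted upward as signal gain over DMSO baseline despite antagonist label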
Method in brief: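 Luciferase reporter in HEK293-PR-A-luc cells: 16 h compound treatment at 37C, ONE-Glo luminescence detection, DMSO as negative control and baseline.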

[15] = TOX21_PR_LUC_Followup_Antagonist_viability: Viability Assessment in the Tox21 HEK293 Progesterone Receptor (PR) Antagonism Luciferase Follow-Up Assay (AID 2283940)
Method in brief: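 Loss of CellTiter-Glo ATP signal indicates cytotoxicity in HEK293-PR-A-luc cells grown in 10% charcoal-stripped FBS medium, seeded 3,000 per well and incubated 16 h with compound at 37C.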

[16] = TOX21_PR_LUC_Followup_Agonist_viability: Viability Assessment in the Tox21 HEK293 Progesterone Receptor (PR) Agonism Luciferase Follow-Up Assay (AID 2283941);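 further: loss of signal means cytotoxicity so actives lower viability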
Method in brief: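 Seeding: HEK293-PR-A-luc, 3,000 cells/well, 5 h at 37C. Treatment: compound in DMSO, 16 h, 37C. Read: CellTiter-Glo ATP luminescence, signal loss taken as lower viability.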

CN(C)CCOC1=Cc2ccccc2Sc2ccc(Cl)cc21
outcome [1]: inactive | outcome [2]: inactive | AC50 [3]: 35.4 µM (active)

CC1(C)S[C@@H]2[C@H](NC(=O)C(C(=O)O)c3ccsc3)C(=O)N2[C@H]1C(=O)O (stereo partly drawn)
outcome [1]: inactive | outcome [2]: inactive | outcome [3]: inactive | outcome [4]: inactive | outcome [5]: inactive

COc1ccc([C@@H]2Sc3ccccc3N(CCN(C)C)C(=O)[C@@H]2OC(C)=O)cc1
outcome [1]: inactive | AC50 [2]: 38.8 µM (active) | AC50 [6]: 43.6 µM (active) | outcome [5]: inactive | outcome [7]: inactive | outcome [8]: inactive | outcome [9]: inactive

CCCCCCc1ccc(-c2ccc(C#N)cc2)cc1
outcome [1]: inactive | outcome [2]: inactive | outcome [3]: inactive

CCOC(=O)[C@@H](N)CS
outcome [1]: inactive | outcome [2]: inactive | outcome [6]: inactive | outcome [5]: inactive | outcome [7]: inactive

Cc1ccc(C(=O)O)cc1
outcome [1]: inactive | outcome [2]: inactive | outcome [3]: inactive | outcome [4]: inactive | outcome [5]: inactive

CC(C)=CCCC(C)=CC=NO
outcome [1]: inactive | outcome [2]: inactive | outcome [3]: inactive

COc1ccc2[nH]c(S(=O)Cc3ncc(C)c(OC)c3C)nc2n1 (stereo not drawn)
outcome [1]: inactive | outcome [2]: inactive | outcome [6]: inactive | outcome [7]: inactive

COC(=O)[C@H]1[C@H]2C[C@@H]3c4[nH]c5cc(OC)ccc5c4CCN3C[C@H]2C[C@@H](OC(=O)COc2ccc(OC)cc2)[C@@H]1OC
outcome [1]: inactive | outcome [2]: inactive | outcome [6]: inactive | outcome [4]: inactive | outcome [5]: inactive | outcome [7]: inactive

CC(C(O)c1ccc(O)cc1)N1CCC(Cc2ccccc2)CC1 (stereo not drawn)
outcome [1]: inactive | outcome [2]: inactive | outcome [3]: inactive | outcome [4]: inactive

SCCSCCS
outcome [1]: inactive | outcome [2]: inactive | outcome [6]: inactive | outcome [5]: inactive | outcome [7]: inactive

CCCCCCCCCCCCCCCCCCOCCO
outcome [1]: inactive | outcome [2]: inactive | outcome [3]: inactive | outcome [4]: inactive

COc1cc(OC)cc(OC)c1
outcome [1]: inactive | outcome [2]: inactive | outcome [6]: inactive | outcome [4]: inactive | outcome [5]: inactive | outcome [7]: inactive

CCC[C@H](N[C@@H](C)C(=O)N1[C@H](C(=O)O)C[C@@H]2CCCC[C@@H]21)C(=O)OCC
outcome [1]: inactive | outcome [2]: inactive | outcome [6]: inactive | outcome [5]: inactive | outcome [7]: inactive | outcome [8]: inactive | outcome [9]: inactive | outcome [10]: inactive

NCC1CCC(C(=O)O)CC1 (stereo not drawn)
outcome [1]: inactive | outcome [2]: inactive | outcome [6]: inactive | outcome [4]: inactive | outcome [7]: inactive

NC[C@H]1O[C@H](O[C@H]2[C@H](O)[C@@H](O[C@H]3O[C@H](CO)[C@@H](O)[C@H](N)[C@H]3O)[C@H](N)C[C@@H]2N)[C@H](N)C[C@@H]1O
outcome [1]: inactive | outcome [2]: inactive | outcome [6]: inactive | outcome [4]: inactive | outcome [7]: inactive

CC(O)[C@@H]1NC(=O)[C@H](CCCCN)NC(=O)[C@@H](Cc2c[nH]c3ccccc23)NC(=O)[C@H](Cc2ccccc2)NC(=O)[C@@H](NC(=O)[C@H](N)Cc2ccccc2)CSSC[C@@H](C(=O)N[C@H](CO)[C@@H](C)O)NC1=O (stereo partly drawn)
outcome [1]: inactive | outcome [2]: inactive | outcome [3]: inactive | outcome [4]: inactive

COC(=O)[C@H]1[C@H]2C[C@@H]3c4[nH]c5cc(OC)ccc5c4CCN3C[C@H]2C[C@H](OC)[C@@H]1OC
outcome [1]: inactive | outcome [2]: inactive | outcome [3]: inactive | outcome [4]: inactive

NC(=O)CCCCC1CCSS1 (stereo not drawn)
outcome [1]: inactive | outcome [2]: inactive | outcome [3]: inactive | outcome [4]: inactive

CSCCC(N)C(=O)O (stereo not drawn)
outcome [1]: inactive | outcome [2]: inactive | outcome [6]: inactive | outcome [4]: inactive | outcome [7]: inactive

Cc1cccc2nccnc12
outcome [1]: inactive | outcome [2]: inactive | outcome [6]: inactive | outcome [4]: inactive | outcome [7]: inactive

Nc1nc2c(c(=O)[nH]1)N(C=O)C(CNc1ccc(C(=O)N[C@@H](CCC(=O)O)C(=O)O)cc1)CN2 (stereo partly drawn)
outcome [1]: inactive | outcome [2]: inactive | outcome [6]: inactive | outcome [4]: inactive | outcome [7]: inactive

OCCOCC#CCOCCO
outcome [1]: inactive | outcome [2]: inactive | outcome [6]: inactive | outcome [5]: inactive | outcome [7]: inactive

C[C@]12CCC(=O)C=C1C=C[C@@H]1[C@@H]2CC[C@@]2(C)[C@H]1CC[C@@]21CCC(=O)O1
outcome [1]: inactive | outcome [2]: inactive | outcome [6]: inactive | outcome [4]: inactive | outcome [5]: inactive | outcome [11]: inactive | outcome [12]: inactive | outcome [13]: inactive | outcome [14]: inactive | outcome [15]: inactive | outcome [16]: inactive

O=S(O)CNc1ccc(S(=O)(=O)c2ccc(NCS(=O)O)cc2)cc1
outcome [1]: inactive | outcome [2]: inactive | outcome [6]: inactive | outcome [5]: inactive

c1ccc(CC2=NCCN2)cc1
outcome [1]: inactive | outcome [2]: inactive | outcome [3]: inactive | outcome [4]: inactive

CC(COC(=O)c1ccccc1)OC(=O)c1ccccc1 (stereo not drawn)
outcome [1]: inactive | outcome [2]: inactive | outcome [6]: inactive | outcome [4]: inactive | outcome [5]: inactive | outcome [7]: inactive

CCCc1nn(C)c2c(=O)[nH]c(-c3cc(S(=O)(=O)N4CCN(C)CC4)ccc3OCC)nc12
outcome [1]: inactive | outcome [2]: inactive | outcome [6]: inactive | outcome [5]: inactive

[O]=[Mo](=[O])=[O]
outcome [1]: inactive | outcome [2]: inactive | outcome [6]: inactive | outcome [5]: inactive
